Consider 22 compounds from paper PMC11062922 (Nature Chemical Biology, 2023).

Where two headings read alike, the source gives them in different places.

What all share (design): species or system human, MV4-11 + K-562 + COLO205 + SK-N-BE2 + OVCAR-8
The subject of one assay is MST1R. To be noted: read-out: apparent Kd, compound concentrations: 100 nM and 1000 nM (sheet 'Samples'), n = 1.
Another assay deals with PRKCA. To be noted: read-out: apparent Kd, compound concentrations: 100 nM and 1000 nM (sheet 'Samples'), n = 1.
Another assay concerns MET. The note with it: read-out: apparent Kd; compound concentrations:100 nM and 1000 nM (sheet 'Samples'); n = 1.
The subject of another assay is CHEK1. To be noted: read-out: apparent Kd, compound concentrations: 100 nM and 1000 nM (sheet 'Samples'), n = 1.
For a further assay, the system named is PIM1. To be noted: read-out: apparent Kd; compound concentrations: 100 nM and 1000 nM (sheet 'Samples'), CATDS: 4.3475641275587597E-2; n = 1.
A further assay concerns SPR. The note with it: read-out: apparent Kd; compound concentrations: 100 nM and 1000 nM (sheet 'Samples'), CATDS: 2.8512814896169001E-2; n = 1.
Another assay has as its system AKT3. The note with it: read-out: apparent Kd; compound concentrations: 100 nM and 1000 nM (sheet 'Samples'), CATDS: 1.96345458497789E-2; n = 1.
Another assay has as its system NUAK2. To be noted: read-out: apparent Kd, compound concentrations: 100 nM and 1000 nM (sheet 'Samples'), n = 1.
The subject of the next assay is TAOK3. The note with it: read-out: apparent Kd, compound concentrations: 100 nM and 1000 nM (sheet 'Samples'), n = 1.
Another assay deals with TP53RK. The note with it: read-out: apparent Kd; compound concentrations: 100 nM and 1000 nM (sheet 'Samples'), CATDS: 0.13765543946778; n = 1.
In a further assay the test system is STK11. To be noted: read-out: apparent Kd, n = 1.
The test system of a further assay is ATR. To be noted: read-out: apparent Kd, n = 1.
In another assay the test system is MCM5. The note with it: read-out: apparent Kd; compound concentrations:100 nM and 1000 nM (sheet 'Samples'); n = 1.
The next assay has as its system EIF2AK1. The note with it: read-out: apparent Kd, n = 1.
A further assay deals with MAP4K3. The note with it: read-out: apparent Kd; compound concentrations: 100 nM and 1000 nM (sheet 'Samples'), CATDS: 1.29423166532144E-2; n = 1.
In a further assay the test system is CDC42. The note with it: read-out: apparent Kd; compound concentrations:100 nM and 1000 nM (sheet 'Samples'); n = 1.
A further assay concerns MAP3K1. The note with it: read-out: apparent Kd, n = 1.
The mark [1] stands for this setting: compound concentrations:100 nM and 1000 nM (sheet 'Samples').

On to `CS(=O)(=O)CCNCc1ccc(-c2ccc3ncnc(Nc4ccc(OCc5cccc(F)c5)c(C(F)(F)F)c4)c3c2)o1` [GW576484X], for which the potency estimated from few doses with MST1R (CATDS: 4.8936571303095901E-2) was 2.07 µM. With `Cc1cccc(Nc2nc(NCCN)ncc2C(N)=O)c1` [GSK1292139B], the potency estimated from few doses with PRKCA (CATDS: 7.8456539991917998E-2) is 1.1 µM. For `CS(=O)(=O)Cc1ccc(Nc2nccc(-c3c(-c4cccc(NC(=O)C5CCCCC5)c4)nn4ncccc34)n2)cc1` [GSK350559A], the potency estimated from few doses in the assay on MET was 1.78 µM. As to `COc1ccc(Nc2nccc(N3CCC(NC(=O)Nc4ccc5c(c4)OCO5)C3)n2)cc1` (stereo not shown) [GSK1379745A], the potency estimated from few doses with CHEK1 (CATDS: 3.4900444296342099E-2) is 2.07 µM; in the assay with PIM1, 1.26 µM. Consider `Cc1ccc(O)cc1Nc1ccnc2cc(-c3ccccn3)ccc12.Cl` [GW440139A], for which the potency estimated from few doses in the assay with SPR is 0.683 µM. In the case of `Cl.Cl.Cl.c1ccc(Oc2ccc(Nc3ccnc4cc(-c5ccc(CN6CCNCC6)o5)ccc34)cc2)nc1.c1ccc(Oc2ccc(Nc3ccnc4cc(-c5ccc(CN6CCNCC6)o5)ccc34)cc2)nc1` [GW567142A], in the assay on AKT3, the potency estimated from few doses is 1.22 µM.

`CN1C(=O)c2ccccc2N(C)c2nc(Nc3cnn(C4CCNCC4)c3)ncc21` [XMD-17-51]: the potency estimated from few doses was 1.63 µM in the assay with NUAK2 (CATDS: 1.40993766530741E-2) and 0.0783 µM with TAOK3 (CATDS: 4.0612086764621601E-2). `CCc1nc(-c2cccc(N(C)S(=O)(=O)c3ccccc3)c2)c(-c2ccnc(Nc3ccc(N4CCN(C(C)=O)CC4)nc3)n2)s1` [GSK1645895A]: the potency estimated from few doses with TP53RK was 1.94 µM.

As for `NC(=O)c1cccc(Nc2nccc(Nc3cccc4[nH]ncc34)n2)c1` [GW782612X], in the assay with STK11 (compound concentrations: 100 nM and 1000 nM (sheet 'Samples'), CATDS: 6.0653418391634698E-2), the potency estimated from few doses is 0.342 µM.

With `Cc1cccc(-c2cc(-c3c[nH]nc3-c3ccccn3)ccn2)c1` [GW679395X], the potency estimated from few doses is 0.784 µM with ATR (setting [1]) and 2.22 µM with MCM5. As to `CC(C)c1nc(-c2cccc(NS(=O)(=O)c3ccccc3)c2)c(-c2ccnc(Nc3ccc4c(c3)CN(C)CC4)n2)s1` [GSK1649598A], the potency estimated from few doses in the assay on EIF2AK1 (compound concentrations: 100 nM and 1000 nM (sheet 'Samples'), CATDS: 1.2049138134939999E-2) was 2.29 µM; in the assay with MAP4K3, 1.57 µM; with TAOK3 (CATDS: 1.6812822211495999E-2), 0.6 µM. On to `Cn1cc(C2=C(c3cn(CCCO)c4ccccc34)C(=O)NC2=O)c2ccccc21` [RO0317377-000], for which, in the assay with PRKCA (CATDS: 0.117489729482602), the potency estimated from few doses is 1.24 µM. With `COc1cc(Nc2ccnc3cc(-c4ccncc4)ccc23)cc(OC)c1OC.Cl` [GW494610A], the potency estimated from few doses in the assay on MST1R (CATDS: 2.33652063903033E-2) was 1.28 µM. Take `CCN(CC)CCOc1ccc(Nc2ncc3cc(-c4c(Cl)cccc4Cl)c(=O)n(C)c3n2)cc1` [SB-601273]: the potency estimated from few doses in the assay on EIF2AK1 (setting [1]) was 0.802 µM. Take `O=C1N=C(NCc2cccs2)SC1Cc1ccc2ncccc2c1` (stereo not shown) [RO4629078-000]: the potency estimated from few doses with CHEK1 (CATDS: 9.1517924527920996E-3) is 0.847 µM; in the assay with NUAK2 (CATDS: 9.28769092053984E-3) it was 0.813 µM. In the case of `CS(=O)(=O)c1ccc(-c2cnc(N)c(C(=O)Nc3ccccc3)n2)cc1` [VE-821], in the assay on ATR (compound concentrations: 100 nM and 1000 nM (sheet 'Samples'), CATDS: 0.19985195991101001), the potency estimated from few doses is 0.648 µM. For the compound `Nc1nc(N)c2nc(-c3ccccc3)[nH]c2n1` [SKF-12778], the potency estimated from few doses in the assay with ATR (setting [1]) is 0.52 µM; with MCM5, 2.16 µM; with STK11 (setting [1]), 1.74 µM. As for `Cn1cc(-c2ccc3c(c2)CCN3C(=O)Cc2cccc(Cl)c2)c2c(N)ncnc21` [GSK2606590A], the potency estimated from few doses in the assay on EIF2AK1 (compound concentrations: 100 nM and 1000 nM (sheet 'Samples'), CATDS: 0.41818384912394302) was 0.679 µM.

Consider `COc1cc2ncn(-c3cc(OCc4cccs4)c(C(N)=O)s3)c2cc1OC` [GSK312948A], for which the potency estimated from few doses in the assay with CDC42 is 1.55 µM; in the assay with MAP3K1 (setting [1]), 1.47 µM. In the case of `CN1CCc2ccc(Nc3nccc(-c4c(-c5cccc(NC(=O)c6c(F)cccc6F)c5)nc5ccccn45)n3)cc2C1.Cl` [GSK1010829B], the potency estimated from few doses in the assay on TAOK3 (CATDS: 3.3504953987682898E-2) was 1.49 µM.

For the compound `COc1cccc(-c2c[nH]c3c(N/N=C/c4ccncc4)ncnc23)c1` [GW814408X], the potency estimated from few doses in the assay on STK11 (setting [1]) was 1.9 µM. Regarding `COc1cccc(-n2cnc3c(N/N=C/c4ccncc4)ncnc32)c1` [GW813360X], the potency estimated from few doses in the assay with MAP3K1 (compound concentrations: 100 nM and 1000 nM (sheet 'Samples'), CATDS: 0.17625774536474501) is 1.04 µM.
